IL1B secr inh – inhibitors of inflammasome signaling (IL-1 beta secretion). THP-1 LPS/ATP IL-1B secretion, AlphaLISA, 16 h; active compounds read low. activity change, % at 57.5 µM. actives 4.7% (n = 360,000). AID 743279; in the data active means activity change below about -50%; inconclusive means mostly about -30% to -49%; further: on the % scale 0 is the no-effect control and ±100 the full control effect
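THP-1 cells pretreated 1 hr with compounds (up to 57.5 uM final), then stimulated with LPS (250 ng/mL final) plus ATP (1.25 mM final); secreted IL-1B measured by AlphaLISA after 16 hr, decreased signal indicating inhibition.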
TGFb SMAD3 inh – blocks TGF-b signaling; HepG2 CAGA-GFP TGF-b/SMAD3 reporter, GFP fluorescence, 18 h; TGF-beta stimulated, 500 pg/mL final; Potency, µM (doses to about 46.1 µM), for inactives: top-dose activity, negative = inhibition, most hits filed as inhibitors; actives 1.2% (n = 410,000); further: potency means the concentration at half of the fitted maximal effect; on the % scale 0 is the no-effect control and ±100 the full control effect; nearly all actives have a fitted effect of over 65% in size
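GFP signal (ex488/em500-530) from TGF-beta-stimulated HEPG2 CAGA-GFP cells, 500 pg/mL final, 18 h at 37 degrees C in DMEM plus 1% FBS, normalized to unstimulated and DMSO-stimulated controls.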
TDP1 inh – TDP1 (human) enzyme inhibition; Q9NUW8; recombinant TDP1, AlphaScreen DNA substrate cleavage; Potency, µM (top dose mostly 130 µM), without a hit: top-dose activity change, negative = inhibition, most hits filed as inhibitors; actives 0.28% (n = 350,000); AID 485290; further: potency means the concentration at half of the fitted maximal effect; on the % scale 0 is the no-effect control and ±100 the full control effect; nearly all actives have a fitted effect of over 40% in size
Target sequence (Q9NUW8 whole entry, looked up): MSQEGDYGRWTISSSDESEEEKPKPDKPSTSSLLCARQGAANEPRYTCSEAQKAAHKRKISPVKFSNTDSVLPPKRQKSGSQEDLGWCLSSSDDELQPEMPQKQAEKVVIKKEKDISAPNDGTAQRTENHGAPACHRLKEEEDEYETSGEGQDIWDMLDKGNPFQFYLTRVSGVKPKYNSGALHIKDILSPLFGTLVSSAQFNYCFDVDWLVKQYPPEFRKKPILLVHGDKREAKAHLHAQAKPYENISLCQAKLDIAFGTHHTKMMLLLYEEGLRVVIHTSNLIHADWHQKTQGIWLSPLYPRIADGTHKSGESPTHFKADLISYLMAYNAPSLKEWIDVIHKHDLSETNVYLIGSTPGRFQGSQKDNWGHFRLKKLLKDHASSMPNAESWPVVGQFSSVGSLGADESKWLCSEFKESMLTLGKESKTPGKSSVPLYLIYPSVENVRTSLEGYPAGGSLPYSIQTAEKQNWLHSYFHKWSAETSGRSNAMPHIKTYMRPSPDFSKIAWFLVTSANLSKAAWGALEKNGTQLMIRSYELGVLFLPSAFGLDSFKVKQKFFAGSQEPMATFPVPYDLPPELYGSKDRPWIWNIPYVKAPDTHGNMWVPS
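E. coli-derived human Tdp1, 1 nM final. Cpd preinc 15 min RT; substrate 15 nM final, 5 min RT; AS bead mix 10 ug/ml final, 10 min RT. Signal loss = tyrosine-FITC cleavage. No-enzyme wells = max signal.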
HepG2 viability – counter-screen for TGF-b inhibitors: cytotoxicity in HepG2 cells; Potency, µM (doses to about 46.1 µM), without a hit: top-dose activity change, negative = cytotoxicity, usual class: cytotoxic; actives 0.76% (n = 410,000); HepG2 CAGA-GFP viability, ATP luminescence, 18 h; further: potency means the concentration at half of the fitted maximal effect
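CellTiter-Glo luminescence gave cytotoxicity after 18 hours at 37 degrees C. The cells were HepG2 CAGA-GFP in 1% FBS DMEM, stimulated with 500 pg/mL TGF-beta after compound addition. %Activity was normalised to no-cell wells (complete cell-killing) and DMSO (no toxicity), and curves were fitted and classified.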
TDP1 cell noCPT – qHTS for Inhibitors of human tyrosyl-DNA phosphodiesterase 1 (TDP1): qHTS in cells in absence of CPT | DT40 Tdp1-/- hTDP1 cells, no CPT, ATP luminescence, 48 h | Potency, µM (doses to about 46.2 µM), for the others: at the top dose activity change, negative = growth inhibition, most hits filed as inhibitors | actives 15% (n = 420,000) | AID 686978, 2013; further: potency means the concentration at half of the fitted maximal effect; on the % scale 0 is the no-effect control and ±100 the full control effect; nearly all actives have a fitted effect of over 55% in size
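Seeded 400 DT40-hTDP1 cells/well (vehicle DMSO, no 20 nM CPT); pinned compounds; ≥48 hr at 37 °C; CellTiter-Glo luminescence as viability measure.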
TDP1 cell CPT – DT40-hTDP1 cell growth loss with CPT; chicken DT40 Tdp1-/-;hTDP1 cells + 20 nM CPT, ATP luminescence, 48 h; Potency, µM (titrated, usually from 46.2 µM), for inactives: top-dose activity change, negative = growth inhibition, most hits filed as inhibitors; actives 12% (n = 420,000); further: potency means the concentration at half of the fitted maximal effect; on the % scale 0 is the no-effect control and ±100 the full control effect; nearly all actives have a fitted effect of over 55% in size
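Chicken DT40 Tdp1-/- cells complemented with human TDP1, 400 cells/well, exposed to compounds plus 20 nM camptothecin for at least 48 h at 37 C; viability read as ATP content by CellTiter-Glo luminescence.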
The depositor's hits bear a star; [ ] = remark or other dose. Only some compounds are listed: those with a hit (about 18% of all), similar ones and a draw of the others. Unless noted, the call rests on the fitted dose curve; in most records, active means well fitted curve in the direction sought with a large enough effect; inconclusive means small, poorly fitted or top-dose-only effect, or another doubt; inactive means no such curve, though single readings can be large; an effect the other way counts as inactive or inconclusive.

COc1cc(C)ccc1OCC(=O)OCC(=O)NCC1CCCCC1 was read as IL1B secr inh -6.0, TGFb SMAD3 inh -1.5%, TDP1 inh 1.0%, HepG2 viability 2.8%, TDP1 cell noCPT 8.3% and TDP1 cell CPT -1.2%.
Screening O=C(O)CCC(=O)Nc1ccc(Oc2ncnc3cc(Cl)ccc23)nc1 returned IL1B secr inh 12.3, TGFb SMAD3 inh 18.8%, HepG2 viability 16.7%, TDP1 cell noCPT -6.5% and TDP1 cell CPT -8.0%.
For CCC(=O)NC(=S)NNC(=O)c1ccc(NC(=O)c2ccccc2)cc1 the results were IL1B secr inh -10.5, TGFb SMAD3 inh -28.9%, TDP1 inh 8.1%, HepG2 viability -6.8%, TDP1 cell noCPT 7.31µM* and TDP1 cell CPT 5.8µM*.
For Cn1c(-c2ccncc2)nc2cc(C(=O)N[C@H]3CCCCNC3=O)cc(NC(=O)C3CCC3)c21 the results were TDP1 cell noCPT inconclusive and TDP1 cell CPT -4.4%.
CCC(C)NC(=O)CCn1c(=O)c2cccn2c2ccc(F)cc21 (stereo unspecified) was read as IL1B secr inh -10.0, TGFb SMAD3 inh -3.8%, HepG2 viability -2.7%, TDP1 cell noCPT -29.6% and TDP1 cell CPT 0.7%.
`Cc1c(C(C)C)c(=O)n(-c2ccc(S(=O)(=O)NCc3ccccc3)cc2)n1C` gave IL1B secr inh 0.0, TGFb SMAD3 inh -23.5%, TDP1 inh 8.1%, HepG2 viability -12.1%, TDP1 cell noCPT 8.2µM* and TDP1 cell CPT inconclusive.
`CCOc1ccc(NC(=S)N=Nc2c(O)[nH]c3ccccc23)cc1` gave IL1B secr inh 10.6, TGFb SMAD3 inh 7.94µM*, TDP1 inh 10.7%, HepG2 viability 8.91µM*, TDP1 cell noCPT 7.31µM* and TDP1 cell CPT 9.2µM*.
COc1ccc([C@@H]2[C@@H]3C(=O)N(C(C)(C)C)C(=O)[C@@H]3[C@]3(Cc4ccccc4)C(=O)N(c4ccc(OC)cc4)C(=O)N23)cc1 was read as IL1B secr inh 2.4, TGFb SMAD3 inh 0.7%, TDP1 inh 1.2%, HepG2 viability -2.7%, TDP1 cell noCPT -12.8% and TDP1 cell CPT -2.6%.
`COc1cccc(C(=O)Nc2ccc(C(=O)OCc3cc(=O)n4cc(C)sc4n3)cc2)c1` gave TGFb SMAD3 inh -0.5%, TDP1 inh -1.2%, HepG2 viability -16.8%, TDP1 cell noCPT inconclusive and TDP1 cell CPT inconclusive.
`O=C(Nc1ccc(F)c(F)c1)c1cc(S(=O)(=O)NC2CCCCCC2)ccc1F` gave TGFb SMAD3 inh inconclusive, TDP1 inh 5.2%, HepG2 viability -97.4%, TDP1 cell noCPT 20.6µM* and TDP1 cell CPT 20.6µM*.
`Cc1ccccc1CC1C(=O)Nc2ccc(Br)cc21` (stereo unspecified) gave TDP1 inh 1.6%, HepG2 viability -40.5%, TDP1 cell noCPT inconclusive and TDP1 cell CPT -26.7%.
`Cc1ccc(S(=O)(=O)N/N=C/c2cc(Br)ccc2O)cc1` gave IL1B secr inh 21.8, TGFb SMAD3 inh -24.0%, TDP1 inh 9.4%, HepG2 viability 1.3%, TDP1 cell noCPT -9.6% and TDP1 cell CPT inconclusive.

Screens as filed in PubChem.
